Bioassay records: PubChem BioAssay, several laboratories
An excerpt weighted towards active compounds, which were near 27% of everything screened.
CYP2C9 inhib – inhibitors of human CYP2C9; inhibition, % at 5 µM; P11712; CYP2C9 Supersomes, luciferin-H conversion, luminescence; 20% of 96,000 active;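 active = blocking of liver enzyme CYP2C9 beyond about 50% at 5 µM, limit read from the data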
sEH act – increases human soluble epoxide hydrolase activity; purified human sEH enzymatic activity, activator screen; activation, % at 2 µM; 0.04% of 91,000 active; AID 717; in the data active = activation above about 37%
CYP2C19 inhib – inhibitors of human CYP2C19. P33261. CYP2C19 Supersomes, luciferin-H EGE luminescence, 30 min. inhibition, % at 5 µM. 21% of 96,000 active;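 active = CYP2C19 inhibition above a set limit at 5 µM in the primary screen, cut at about 50% in these data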;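 also: plate controls were negative control wells for no effect and 2.5 mM tranylcypromine positive control for full effect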
Target sequence (P33261 whole entry, looked up): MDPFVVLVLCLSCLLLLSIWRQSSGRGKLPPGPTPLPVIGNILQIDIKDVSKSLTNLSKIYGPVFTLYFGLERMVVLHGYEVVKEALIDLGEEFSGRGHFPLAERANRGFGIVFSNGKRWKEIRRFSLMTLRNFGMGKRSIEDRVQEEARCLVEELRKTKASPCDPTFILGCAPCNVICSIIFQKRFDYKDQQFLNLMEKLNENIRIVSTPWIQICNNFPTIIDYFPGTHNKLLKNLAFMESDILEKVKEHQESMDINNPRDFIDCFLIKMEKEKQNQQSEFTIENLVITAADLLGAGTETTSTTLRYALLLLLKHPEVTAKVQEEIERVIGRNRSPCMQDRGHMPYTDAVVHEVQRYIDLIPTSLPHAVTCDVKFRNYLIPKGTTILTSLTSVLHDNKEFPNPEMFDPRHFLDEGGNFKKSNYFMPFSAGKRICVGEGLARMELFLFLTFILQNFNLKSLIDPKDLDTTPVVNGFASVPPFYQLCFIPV
CYP2C19 activ – cytochrome P450 2C19 (human) activation. activation factor at 5 µM. recombinant CYP2C19, luciferin-H EGE luminescence; active compounds read high; 0 = fully inhibited enzyme, 1 = untreated enzyme. 96,000 tested, under 10 active;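 active = activation factor of at least 2 at 5 µM in the primary screen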;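 also: 0 = wells with 2.5 mM tranylcypromine and 1 = vehicle-only wells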
CYP2C9 activ – activators of human CYP2C9; AID 1024; 1.4% of 96,000 active; recombinant CYP2C9, luciferin-H conversion, luminescence; active compounds read high; factor 1 = untreated enzyme, 0 = blocked; activation factor at 5 µM;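 active = activation factor of 2 or more for CYP2C9 at a 5 µM dose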;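 also: 0 = sulfaphenazole-blocked wells and 1 = vehicle-only wells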
sEH inh – inhibitors of human soluble epoxide hydrolase; P34913; recombinant human sEH enzymatic activity assay; inhibition, % at 2 µM; 0.34% of 91,000 active; AID 707; in the data active = inhibition above about 80%
Active calls of the source: *; / = no result shown.

SMILES	CYP2C9 inhib	sEH act	CYP2C19 inhib	CYP2C19 activ	CYP2C9 activ	sEH inh
CCCn1c(CN2CCN(C)CC2)nc2ccccc21	1	-4	27	0.7	1	3
Cc1ccc(-c2csc(NC(=O)CSC3=NCCS3)n2)cc1	/	-9	/	/	/	9
COc1ccc(C2CC(C(F)(F)F)n3nc(C(N)=O)c(Cl)c3N2)cc1OC (stereo not given)	58*	2	15	0.9	0.4	-3
CC(=O)N(NC(=O)c1ccccc1Cl)C1CC(=O)N(c2ccc(C)cc2)C1=O (stereo not given)	16	2	18	0.8	0.8	0
Cc1ccc(C)c(OCC(=O)NCCN(C)C)c1	-5	-9	-2	1	1.1	4
Cc1ccccc1N(CC(=O)NCCSCc1ccco1)S(C)(=O)=O	68*	-11	74*	0.3	0.3	13
O=S(=O)(Nc1nc(CN2CCOCC2)nc2sc3c(c12)CCCC3)c1cc(F)ccc1F	63*	0	0	1	0.4	-1
COC(=O)C1=C(C)OC(N)=C(C#N)C1C1CCCCC1 (stereo not given)	54*	-25	78*	0.2	0.5	25
COc1ccc(-n2c(SCC(=O)NC3CCCCC3)nc3ccsc3c2=O)cc1	-7	-36	-9	1.1	1.1	37
CO/N=C/C(=N\Nc1ccc(OC)cc1)C(=O)c1ccc(OC)cc1	68*	0	32	0.7	0.3	1
Cc1nc2ccccc2c2c1C(=O)N(C)C2=O	4	-2	-8	1.1	1	2
CC1=NN(C(=O)Cc2ccc([N+](=O)[O-])cc2)C(O)(c2ccccc2)C1 (stereo not given)	33	18	59*	0.4	0.7	-19
Cc1cccc2cc(CN(Cc3cccs3)Cc3nnnn3Cc3ccccc3)c(=O)[nH]c12	42	-8	65*	0.4	0.6	7
C=CCn1c(Cc2ccc(OC)cc2)nnc1SCc1nc2ccccc2c(=O)[nH]1	13	/	16	0.8	0.9	/
O=C(Nc1cccc(C(F)(F)F)c1)c1n[nH]c(Cn2cncn2)n1	51*	9	10	0.9	0.5	-12
Cc1cc(=S)[nH]c2c(C)cccc12	-67	-4	18	0.8	1.7	3
O=C(Nc1nc(-c2ccc(Cl)s2)cs1)c1cccs1	85*	/	54*	0.5	0.1	/
CCOc1cc2[nH]c(=O)n(CCCN3CCCC3=O)c(=O)c2cc1OCC	12	-1	-4	1	0.9	2
O=[N+]([O-])c1cccc(-c2nc(-c3ccccc3)c(-c3cccs3)[nH]2)c1	-18	8	-6	1.1	1.2	-10
CCOC(=O)CN(C#N)c1nc(C)cc(C)n1	-27	3	-4	1	1.3	-4
CCOc1ccccc1-c1nn2c(Cc3ccccc3)nnc2s1	-7	/	54*	0.5	1.1	/
Cc1ccccc1CSCC(=O)N/N=C/c1cccs1	32	-24	61*	0.4	0.7	25
COc1ccc(NC(=S)NCc2ccco2)c(OC)c1	36	7	81*	0.2	0.6	-7
CCCC12CN3CC(CCC)(CN(C1)C3C(O)C(O)C(O)CO)C2=O (stereo not given)	4	-5	3	1	1	6
CCCCN(CCCC)S(=O)(=O)c1ccc(NS(=O)(=O)c2ccc(NC(C)=O)cc2)cc1	84*	6	25	0.8	0.2	-8
SMILES	CYP2C9 inhib	sEH act	CYP2C19 inhib	CYP2C19 activ	CYP2C9 activ	sEH inh
O=C(Nc1cnn(Cc2ccccc2)c1)c1cc2nc(-c3ccco3)cc(C(F)(F)F)n2n1	1	/	12	0.9	1	/
COc1nc(NS(=O)(=O)c2ccc(C)cc2)nc(C)c1Cl	71*	-5	68*	0.3	0.3	5
CCOc1cc(C(=O)NCc2nnc(SCC(=O)OC)n2C)cc(OCC)c1OCC	38	/	4	1	0.6	/
C/C(=C\C(=O)c1ccncc1)Nc1ccccc1O	28	-14	97*	0	0.7	15
COC(=O)c1ccc(NS(=O)(=O)c2ccc(SC)cc2)cc1	7	0	-14	1.1	0.9	1
c1ccc2c(c1)ncn2-c1ncnc2sc3c(c12)CCCC3	32	-10	70*	0.3	0.7	13
Cc1ccc(N(CC(=O)NCCc2ccccc2)S(=O)(=O)c2c(C)noc2C)cc1	34	15	84*	0.2	0.7	-16
CCn1cc(C2=NOC(C(=O)Nc3cc(OC)c(Cl)cc3OC)C2)c(C)n1 (stereo not given)	-12	/	30	0.7	1.1	/
COC(=O)[C@H](CCSC)NC(=O)N1CCN(Cc2ccccc2)CC1	16	-7	21	0.8	0.8	7
O=C(c1cc(-c2ccco2)on1)N1CCN(C(c2ccccc2)c2ccccc2)CC1	44	/	6	0.9	0.6	/
Cc1noc(C(=O)N2CC3(C)CC2CC(C)(C)C3)c1Cl (stereo not given)	35	/	82*	0.2	0.7	/
Nc1nc(-c2ccco2)c(-c2ccco2)s1	77*	-3	78*	0.2	0.2	3
CCC(C)[C@H](NC(=O)OC(C)(C)C)C(=O)N/N=C/c1ccc2nccnc2c1 (stereo not given in full)	55*	0	-3	1	0.5	0
Cc1ccc(S(=O)(=O)N2CCCC(NC(=O)N3CCN(c4ccccc4)CC3)C2)cc1 (stereo not given)	32	-9	74*	0.3	0.7	11
O=C(COc1cnc2ccccc2n1)NCCC1=CCCCC1	28	7	55*	0.5	0.7	-9
CCCCNC(=O)C(=O)NC(C)CCc1ccccc1 (stereo not given)	6	0	20	0.8	0.9	2
COc1ccc(C2C(C(C)=O)=C(O)C(=O)N2c2ccc(Br)cn2)cc1 (stereo not given)	8	0	2	1	0.9	2
COc1ccc(CN2C(=O)c3cccnc3C2Nc2cc(Cl)ccc2OC)cc1 (stereo not given)	48	/	63*	0.4	0.5	/
COc1ccc(NC(=O)CSc2nnc(-c3ccccc3Cl)n2Cc2ccco2)c(OC)c1	51*	7	55*	0.5	0.5	-7
Cc1ccc(-c2nnc(N3CCN(c4ccccn4)CC3)c3ccccc23)cc1	32	5	46	0.5	0.7	-1
COc1ccc(NC(=O)C2CCN(S(=O)(=O)c3ccc(OC)c(OC)c3)CC2)cc1	19	3	32	0.7	0.8	-3
Cc1noc(/C=C/c2ccco2)c1S(=O)(=O)N1CCC(C(=O)N2CCc3ccccc3C2)CC1	73*	/	35	0.6	0.3	/
O=C(c1ccco1)N1CCN(c2nc(C3CC3)nc3sc4c(c23)CCCC4)CC1	70*	-5	36	0.6	0.3	6
Cc1ccc(CNCCC2=CCCCC2)cc1	-4	-19	94*	0.1	1	19
Cc1cc(F)ccc1S(=O)(=O)Nc1ccccc1C(=O)Nc1ccc2[nH]c(=O)[nH]c2c1	81*	/	9	0.9	0.2	/
COc1cccc(NC(=O)COC(=O)c2cc(S(=O)(=O)N3CCOCC3)ccc2C)c1	34	-11	23	0.8	0.7	10
COc1cccc(N2CCN(c3ncnc4c3[nH]c3ccc(F)cc34)CC2C)c1 (stereo not given)	60*	3	59*	0.4	0.4	-2
O=C(CSc1nc2ccccc2c(=O)n1-c1ccc(F)cc1)NCc1ccco1	19	-12	35	0.6	0.8	13
